Assay results published in PubChem BioAssay AID588335 (The Scripps Research Institute Molecular Screening Center, 2011).
Among all 360,000 compounds or so, about 4,500 (1.2%) were called active. No stated cut-off is given here; in the data, active means inhibition above about 30%; inactive means the rest. The sample as a whole holds a higher share of actives than the screen did.

assay: GDH-TPI coupling enzyme inhibitors, primary screen, artefact control for M. tuberculosis FBA inhibitor project, biochemical, absorbance, full deck (AID 588335); conditions: GDH-TPI coupled enzyme counterscreen, NADH absorbance; at 4.8 µM; stronger effect = higher value;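 further: 0% = DMSO wells and 100% = wells lacking the enzyme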

SMILES	inhibition
O=C(CSc1ccccn1)Nc1nc2c(ccc3ccccc32)s1	13.6% (inactive)
COc1cccc(N2CCN(C3CC(=O)N(c4ccc(Cl)cc4)C3=O)CC2)c1 (stereo unspecified)	-9.65% (inactive)
Cc1cc(C)c2c(-c3ccc(F)cc3)c(C#N)c(=O)n(C)c2n1	12.6% (inactive)
O=C(O)CCn1cc(C=C2C(=O)NC(=S)NC2=O)c(-c2cccc(Br)c2)n1	-11.4% (inactive)
O=C(/C=C/c1ccco1)Nc1ccc(Oc2ccccc2)cc1	38% (active)
Cc1ccccc1N1CC(C(=O)Nc2ccc3c(c2)OCO3)CC1=O (stereo unspecified)	7.55% (inactive)
CCCCC(=O)Nc1nc(C)c(-c2csc(Nc3ccc(Cl)cc3)n2)s1	11.2% (inactive)
CC1CCCCC1NC(=O)COC(=O)Cc1ccc(Br)cc1 (stereo unspecified)	0.32% (inactive)
O=C(N/C(=C\c1ccc([N+](=O)[O-])cc1)C(=O)N1CCOCC1)c1cccc(Br)c1	28.7% (inactive)
Cc1[nH]c(=O)c(C(=O)/C=C/c2ccccc2)c2c1CCCC2	12.9% (inactive)
COc1ccccc1C(=O)N/C(=C/c1ccco1)C(=O)Nc1ccc(C(=O)O)cc1	1.49% (inactive)
CC(C)NS(=O)(=O)c1ccc(NC(=O)c2cccnc2)cc1	-0.48% (inactive)
CCNC(=S)N(CCN(CC)CC)Cc1cc2cc3c(cc2[nH]c1=O)OCO3	40.6% (active)
CCOC(=O)c1sc(NC(=O)c2ccncc2)nc1C	39.2% (active)
O=C(CC1SC(N2CCOCC2)=NC1=O)Nc1ccccc1F (stereo unspecified)	10.5% (inactive)
COC(=O)c1sc(NC(=O)COC(=O)C2CCC2)c(C(=O)OC)c1C	-0.7% (inactive)
Cc1cc(C(=O)N2CCCC2(C)C(=O)O)c(C)o1 (stereo unspecified)	-1.83% (inactive)
O=C(Nc1ccc(Br)c2cccnc12)c1ccc(Cn2cc([N+](=O)[O-])cn2)o1	4.69% (inactive)

SMILES	inhibition
CC(C(=O)NC1CCCCC1)N1C(=O)c2cccc3cccc1c23 (stereo unspecified)	8.59% (inactive)
Nc1ccccc1-c1nc2ccncc2[nH]1	17.8% (inactive)
O=C(NCc1ccco1)/C(=C/c1ccco1)NC(=O)c1ccccc1	-7.41% (inactive)
Cc1ccccc1/C=C\c1nc(O)c([N+](=O)[O-])c(=O)[nH]1	34.9% (active)
O=C1C(=O)N(CCCN2CCOCC2)C(c2ccc([N+](=O)[O-])cc2)/C1=C(\O)c1ccc2c(c1)OCCO2 (stereo unspecified)	33.9% (active)
Cc1ccc(C(=O)COC(=O)CCCC(=O)NC2CCCCC2)cc1[N+](=O)[O-]	-3% (inactive)
O=C(COc1cc2oc(=O)c3c(c2cc1Cl)CCC3)NCCCN1CCOCC1	21.4% (inactive)
Cc1cccc(C(=O)OCC(=O)NCC(C)C)c1O	2.88% (inactive)
O=c1c2ccccc2[nH]c(=S)n1-c1cccc(Cl)c1	9.09% (inactive)
O=C(CN1C(=O)/C(=C/c2ccccc2F)Sc2ccccc21)NCc1cccnc1	12.4% (inactive)
CCN(C(=O)Nc1cccc2ccccc12)c1ccccc1	3.9% (inactive)
COc1ccc(N2CCN(CCNC(=O)Nc3cc(Cl)ccc3Cl)CC2)cc1	5% (inactive)
O=C(CCN1C(=O)c2ccccc2C1=O)NCCCn1ccnc1	-1.58% (inactive)
CNC(=O)/C(=C\C=C\c1ccccc1)NC(=O)c1ccc([N+](=O)[O-])cc1	39.1% (active)
O=c1cc(N2CCCCC2)c(-c2ccccc2)nn1Cc1cccc(F)c1	10.7% (inactive)
CCOCCCNC(=O)C(NC(=O)c1ccc(=O)[nH]c1)c1ccc(Cl)cc1 (stereo unspecified)	14.7% (inactive)
CC(=O)c1ccc(N2CCN(C(=O)CCNC(=O)Cn3ccc4ccccc4c3=O)CC2)cc1	34.2% (active)
CC(C)=CC(=O)Nc1nnc(-c2ccc(F)cc2)s1	2.46% (inactive)
